# Measured values: paper PMC7862700, “An all-to-all approach to the identification of sequence-specific readers for epigenetic DNA modifications on cytosine”
# Columns and labels:
# Assay in all cases: DAPPL (digital affinity profiling via proximity ligation, sequencing); 10 mM Tris-HCl pH 7.5, 50 mM NaCl, 1 mM DTT, 4% glycerol, room temperature, 30 min; GST-TFs on glutathione beads, 16-mer random dsDNA library, 0.1% formaldehyde crosslink after washing; high values mean tight binding
# Details in all cases: protein: recombinant; tags: N-terminal GST; dsDNA, one strand shown
# FLI1 = biological target: T1, FLI1 (Homo sapiens, UniProt Q01543 1-452)
# T1 sequence: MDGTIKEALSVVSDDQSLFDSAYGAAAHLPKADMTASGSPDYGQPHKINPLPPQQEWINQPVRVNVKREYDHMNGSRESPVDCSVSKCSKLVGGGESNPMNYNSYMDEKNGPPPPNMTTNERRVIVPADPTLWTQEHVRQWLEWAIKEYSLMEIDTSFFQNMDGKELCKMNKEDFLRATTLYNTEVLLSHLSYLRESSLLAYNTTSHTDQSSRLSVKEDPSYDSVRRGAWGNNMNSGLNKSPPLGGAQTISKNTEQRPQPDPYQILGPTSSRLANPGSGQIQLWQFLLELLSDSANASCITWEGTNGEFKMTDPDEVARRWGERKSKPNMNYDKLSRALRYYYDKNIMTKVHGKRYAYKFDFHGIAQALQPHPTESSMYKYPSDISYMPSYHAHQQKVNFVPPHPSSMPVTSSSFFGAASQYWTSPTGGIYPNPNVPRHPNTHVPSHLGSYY
# Method in brief: (§1)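 Yeast served to express human transcription factors as GST fusions, which were then captured on glutathione beads and labelled with DNA barcodes. Pooled with a tag-only sample, they were incubated with 200 nmole of a 16-mer random double-stranded DNA library for 30 min at room temperature in Tris/NaCl/DTT/glycerol buffer, washed, crosslinked with 0.1% formaldehyde, ligated by proximity, amplified by PCR and sequenced. Dividing each hexamer's read frequency for a factor by its frequency for the tag-only sample gives the binding signal.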
# ELK1 = biological target: T2, ELK1 (Homo sapiens, UniProt P19419 1-428)
# T2 sequence: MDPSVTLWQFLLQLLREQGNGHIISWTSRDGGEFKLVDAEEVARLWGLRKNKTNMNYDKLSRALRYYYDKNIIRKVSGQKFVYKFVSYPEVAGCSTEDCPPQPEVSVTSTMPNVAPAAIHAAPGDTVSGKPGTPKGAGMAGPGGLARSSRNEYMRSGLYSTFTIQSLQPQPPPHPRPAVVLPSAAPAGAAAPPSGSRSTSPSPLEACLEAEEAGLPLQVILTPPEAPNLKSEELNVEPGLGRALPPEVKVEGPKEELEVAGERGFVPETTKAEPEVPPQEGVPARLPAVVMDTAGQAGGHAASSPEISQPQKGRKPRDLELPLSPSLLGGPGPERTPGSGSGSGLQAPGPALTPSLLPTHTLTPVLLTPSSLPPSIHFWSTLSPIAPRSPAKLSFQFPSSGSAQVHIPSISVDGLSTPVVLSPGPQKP
# Method in brief: as §1
# GABPA = biological target: T3, GABPA (Homo sapiens, UniProt Q06546 1-454)
# T3 sequence: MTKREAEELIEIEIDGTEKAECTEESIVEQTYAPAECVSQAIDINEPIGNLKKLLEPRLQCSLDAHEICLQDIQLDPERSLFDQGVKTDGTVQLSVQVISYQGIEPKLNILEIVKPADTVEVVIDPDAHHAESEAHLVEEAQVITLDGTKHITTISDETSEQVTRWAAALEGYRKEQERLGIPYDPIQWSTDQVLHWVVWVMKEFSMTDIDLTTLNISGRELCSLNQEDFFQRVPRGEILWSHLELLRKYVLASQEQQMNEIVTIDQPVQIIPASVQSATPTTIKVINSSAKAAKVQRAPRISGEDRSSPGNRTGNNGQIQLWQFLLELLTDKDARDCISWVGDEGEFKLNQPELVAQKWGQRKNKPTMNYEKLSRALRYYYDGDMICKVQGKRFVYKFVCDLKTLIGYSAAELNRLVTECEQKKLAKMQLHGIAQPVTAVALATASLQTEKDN
# Method in brief: as §1
# ERG = biological target: T4, ERG (Homo sapiens, UniProt P11308 1-479)
# T4 sequence: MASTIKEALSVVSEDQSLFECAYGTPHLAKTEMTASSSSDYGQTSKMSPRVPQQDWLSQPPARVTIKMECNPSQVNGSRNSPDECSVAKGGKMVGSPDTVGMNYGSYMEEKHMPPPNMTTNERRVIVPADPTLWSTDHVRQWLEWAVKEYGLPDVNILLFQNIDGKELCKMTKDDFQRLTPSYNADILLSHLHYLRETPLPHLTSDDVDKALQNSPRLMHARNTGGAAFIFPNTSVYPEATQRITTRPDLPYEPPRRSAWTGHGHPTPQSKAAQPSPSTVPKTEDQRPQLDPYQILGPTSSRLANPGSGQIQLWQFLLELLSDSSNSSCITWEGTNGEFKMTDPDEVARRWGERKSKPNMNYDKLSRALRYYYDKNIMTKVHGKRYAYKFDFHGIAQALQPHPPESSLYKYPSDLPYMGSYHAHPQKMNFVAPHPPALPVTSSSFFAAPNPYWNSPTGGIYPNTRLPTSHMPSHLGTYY
# Method in brief: as §1
# ELF1 = ELF1 (Homo sapiens, UniProt P32519 1-619)
# Chain of ELF1 (P32519 whole entry): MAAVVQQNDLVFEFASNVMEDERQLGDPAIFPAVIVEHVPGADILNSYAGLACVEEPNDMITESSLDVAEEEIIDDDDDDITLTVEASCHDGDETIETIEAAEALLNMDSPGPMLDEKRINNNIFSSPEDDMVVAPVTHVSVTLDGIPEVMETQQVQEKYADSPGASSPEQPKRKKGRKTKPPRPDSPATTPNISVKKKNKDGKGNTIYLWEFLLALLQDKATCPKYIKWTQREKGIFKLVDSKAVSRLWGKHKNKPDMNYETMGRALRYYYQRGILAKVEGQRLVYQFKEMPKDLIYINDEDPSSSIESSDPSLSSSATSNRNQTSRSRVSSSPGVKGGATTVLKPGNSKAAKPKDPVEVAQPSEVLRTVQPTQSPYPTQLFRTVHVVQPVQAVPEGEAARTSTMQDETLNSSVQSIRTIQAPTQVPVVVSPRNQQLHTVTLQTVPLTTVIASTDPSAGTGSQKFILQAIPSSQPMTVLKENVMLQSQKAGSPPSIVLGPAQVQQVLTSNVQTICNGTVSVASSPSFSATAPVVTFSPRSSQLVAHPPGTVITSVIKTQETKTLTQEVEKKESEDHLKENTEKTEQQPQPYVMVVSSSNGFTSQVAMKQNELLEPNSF
# Method in brief: as §1
# SPI1 = SPI1 (Homo sapiens, UniProt P17947 1-270)
# Method in brief: as §1
# ELK3 = biological target: T5, ELK3 (Homo sapiens, UniProt P41970 1-407)
# T5 sequence: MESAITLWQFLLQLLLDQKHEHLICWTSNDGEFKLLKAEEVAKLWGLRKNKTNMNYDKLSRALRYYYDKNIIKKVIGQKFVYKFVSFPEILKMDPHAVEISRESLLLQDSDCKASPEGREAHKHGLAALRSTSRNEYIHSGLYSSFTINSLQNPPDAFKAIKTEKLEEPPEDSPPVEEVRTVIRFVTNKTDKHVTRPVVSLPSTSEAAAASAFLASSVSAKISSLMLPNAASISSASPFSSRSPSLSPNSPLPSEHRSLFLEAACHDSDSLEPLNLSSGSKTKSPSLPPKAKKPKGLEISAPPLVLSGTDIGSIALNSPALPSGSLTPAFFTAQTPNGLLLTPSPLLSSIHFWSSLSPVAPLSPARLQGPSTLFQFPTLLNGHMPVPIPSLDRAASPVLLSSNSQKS
# Method in brief: as §1
# SPIB = SPIB (Homo sapiens, UniProt Q01892 1-262)
# Chain of SPIB (Q01892 whole entry): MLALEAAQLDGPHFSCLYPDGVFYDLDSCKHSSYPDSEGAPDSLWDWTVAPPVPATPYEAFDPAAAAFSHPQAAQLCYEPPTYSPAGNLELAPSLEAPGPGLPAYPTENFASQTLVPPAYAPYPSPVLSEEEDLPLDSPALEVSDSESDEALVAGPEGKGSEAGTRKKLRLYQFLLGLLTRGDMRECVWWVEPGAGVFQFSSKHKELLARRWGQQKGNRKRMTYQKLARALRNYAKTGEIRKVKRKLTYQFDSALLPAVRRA
# Method in brief: as §1
# EHF = biological target: T6, EHF (Homo sapiens, UniProt Q9NZC4 1-300)
# T6 sequence: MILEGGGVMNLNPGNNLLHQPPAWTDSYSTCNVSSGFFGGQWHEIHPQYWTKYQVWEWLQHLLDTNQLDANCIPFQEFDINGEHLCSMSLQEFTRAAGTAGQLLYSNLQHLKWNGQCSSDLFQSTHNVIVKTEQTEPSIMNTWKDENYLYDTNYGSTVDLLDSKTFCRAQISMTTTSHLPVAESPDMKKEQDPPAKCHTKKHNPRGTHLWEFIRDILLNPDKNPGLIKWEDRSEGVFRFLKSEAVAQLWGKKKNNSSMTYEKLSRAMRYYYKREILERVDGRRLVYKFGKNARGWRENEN
# Method in brief: as §1
Sequence,binding signal (FLI1),binding signal (ELK1),binding signal (GABPA),binding signal (ERG),binding signal (ELF1),binding signal (SPI1),binding signal (ELK3),binding signal (SPIB),binding signal (EHF)
TATCAA,"1.1 fold enrichment (6-mer frequency, TF over GST control)","1.06 fold enrichment (6-mer frequency, TF over GST control)","1.13 fold enrichment (6-mer frequency, TF over GST control)","1.03 fold enrichment (6-mer frequency, TF over GST control)","1.02 fold enrichment (6-mer frequency, TF over GST control)","1.02 fold enrichment (6-mer frequency, TF over GST control)","1.02 fold enrichment (6-mer frequency, TF over GST control)",,
ACACGA,"1.08 fold enrichment (6-mer frequency, TF over GST control)","1.1 fold enrichment (6-mer frequency, TF over GST control)","1.11 fold enrichment (6-mer frequency, TF over GST control)","1.02 fold enrichment (6-mer frequency, TF over GST control)","1.1 fold enrichment (6-mer frequency, TF over GST control)","1.07 fold enrichment (6-mer frequency, TF over GST control)","1.1 fold enrichment (6-mer frequency, TF over GST control)","1.04 fold enrichment (6-mer frequency, TF over GST control)",
GCAATA,"1.02 fold enrichment (6-mer frequency, TF over GST control)","1.1 fold enrichment (6-mer frequency, TF over GST control)","1.02 fold enrichment (6-mer frequency, TF over GST control)",,"1.05 fold enrichment (6-mer frequency, TF over GST control)",,,,"1.07 fold enrichment (6-mer frequency, TF over GST control)"
TAGGTC,"1.06 fold enrichment (6-mer frequency, TF over GST control)","1.03 fold enrichment (6-mer frequency, TF over GST control)","1.1 fold enrichment (6-mer frequency, TF over GST control)","1.03 fold enrichment (6-mer frequency, TF over GST control)","1.01 fold enrichment (6-mer frequency, TF over GST control)",,"1.08 fold enrichment (6-mer frequency, TF over GST control)","1.01 fold enrichment (6-mer frequency, TF over GST control)",
CCCTGG,"1.1 fold enrichment (6-mer frequency, TF over GST control)","1.13 fold enrichment (6-mer frequency, TF over GST control)","1.21 fold enrichment (6-mer frequency, TF over GST control)",,"1.19 fold enrichment (6-mer frequency, TF over GST control)","1.06 fold enrichment (6-mer frequency, TF over GST control)","1.03 fold enrichment (6-mer frequency, TF over GST control)","1.09 fold enrichment (6-mer frequency, TF over GST control)","1.11 fold enrichment (6-mer frequency, TF over GST control)"
GGCCCT,"1.09 fold enrichment (6-mer frequency, TF over GST control)","1.08 fold enrichment (6-mer frequency, TF over GST control)","1.11 fold enrichment (6-mer frequency, TF over GST control)","1.1 fold enrichment (6-mer frequency, TF over GST control)","1 fold enrichment (6-mer frequency, TF over GST control)",,,"1.15 fold enrichment (6-mer frequency, TF over GST control)",
GTAGCA,"1.03 fold enrichment (6-mer frequency, TF over GST control)","1.1 fold enrichment (6-mer frequency, TF over GST control)","1.15 fold enrichment (6-mer frequency, TF over GST control)",,"1.16 fold enrichment (6-mer frequency, TF over GST control)","1.08 fold enrichment (6-mer frequency, TF over GST control)","1.11 fold enrichment (6-mer frequency, TF over GST control)","1.03 fold enrichment (6-mer frequency, TF over GST control)","1.1 fold enrichment (6-mer frequency, TF over GST control)"
CAAAGC,"1.08 fold enrichment (6-mer frequency, TF over GST control)","1.02 fold enrichment (6-mer frequency, TF over GST control)","1.16 fold enrichment (6-mer frequency, TF over GST control)","1 fold enrichment (6-mer frequency, TF over GST control)","1.17 fold enrichment (6-mer frequency, TF over GST control)","1.03 fold enrichment (6-mer frequency, TF over GST control)","1.1 fold enrichment (6-mer frequency, TF over GST control)","1.04 fold enrichment (6-mer frequency, TF over GST control)",
TTGGGT,"1.02 fold enrichment (6-mer frequency, TF over GST control)","1.13 fold enrichment (6-mer frequency, TF over GST control)","1.22 fold enrichment (6-mer frequency, TF over GST control)",,"1.09 fold enrichment (6-mer frequency, TF over GST control)","1.02 fold enrichment (6-mer frequency, TF over GST control)","1.16 fold enrichment (6-mer frequency, TF over GST control)","1.05 fold enrichment (6-mer frequency, TF over GST control)","1.04 fold enrichment (6-mer frequency, TF over GST control)"
GAACCA,"1.02 fold enrichment (6-mer frequency, TF over GST control)","1.05 fold enrichment (6-mer frequency, TF over GST control)","1.05 fold enrichment (6-mer frequency, TF over GST control)",,"1.05 fold enrichment (6-mer frequency, TF over GST control)",,,,"1.08 fold enrichment (6-mer frequency, TF over GST control)"
ACCCAA,"1.12 fold enrichment (6-mer frequency, TF over GST control)","1.15 fold enrichment (6-mer frequency, TF over GST control)","1.18 fold enrichment (6-mer frequency, TF over GST control)","1.03 fold enrichment (6-mer frequency, TF over GST control)","1.16 fold enrichment (6-mer frequency, TF over GST control)","1.12 fold enrichment (6-mer frequency, TF over GST control)","1.03 fold enrichment (6-mer frequency, TF over GST control)","1.08 fold enrichment (6-mer frequency, TF over GST control)",
GTATGG,"1.12 fold enrichment (6-mer frequency, TF over GST control)","1.04 fold enrichment (6-mer frequency, TF over GST control)","1.04 fold enrichment (6-mer frequency, TF over GST control)",,"1.08 fold enrichment (6-mer frequency, TF over GST control)","1.06 fold enrichment (6-mer frequency, TF over GST control)",,"1.1 fold enrichment (6-mer frequency, TF over GST control)","1.05 fold enrichment (6-mer frequency, TF over GST control)"
CTATGT,"1.11 fold enrichment (6-mer frequency, TF over GST control)","1.11 fold enrichment (6-mer frequency, TF over GST control)","1.22 fold enrichment (6-mer frequency, TF over GST control)",,"1.09 fold enrichment (6-mer frequency, TF over GST control)","1.04 fold enrichment (6-mer frequency, TF over GST control)",,"1.15 fold enrichment (6-mer frequency, TF over GST control)","1.03 fold enrichment (6-mer frequency, TF over GST control)"
CTCAGG,"1.08 fold enrichment (6-mer frequency, TF over GST control)","1.13 fold enrichment (6-mer frequency, TF over GST control)","1.02 fold enrichment (6-mer frequency, TF over GST control)","1.1 fold enrichment (6-mer frequency, TF over GST control)","1.08 fold enrichment (6-mer frequency, TF over GST control)",,"1.07 fold enrichment (6-mer frequency, TF over GST control)","1.11 fold enrichment (6-mer frequency, TF over GST control)",
